Results filed as inconclusive are left out. Calls of active or inactive are those of the source. How the source made its calls, unless noted: active means hit-call score of the fitted dose curve at least 0.9, where 1 is the maximum; inconclusive means response in the unintended direction; inactive means score below 0.9.
Legend:
[1] = ATG_TCF_b_cat_CIS: Attagene CIS-FACTORIAL HepG2 Assay for human T-Cell-Factor with beta-catenin (TCF/b-cat) (AID 2282965; active means hit-call score of the fitted dose curve at least 0.9, where 1 is the maximum; inactive means score below 0.9); conditions: HepG2 TCF/beta-catenin cis-reporter transcription, actives raise or lower the signal
How it was run: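 Measured: reporter mRNA in HepG2 transiently transfected with cis-promoter reporter units, 24 h after chemical addition. Fitting was bidirectional, DMSO as negative control.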

[2] = ATG_TAL_CIS: Attagene CIS-FACTORIAL HepG2 Assay for human TAL Basal Promoter (AID 2282966; active means hit-call score of the fitted dose curve at least 0.9, where 1 is the maximum; inactive means score below 0.9;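 further: background control endpoint measuring basal TAL promoter reporter mRNA not a specific factor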); conditions: HepG2 Attagene cis-factorial TAL promoter reporter; actives raise or lower the signal
How it was run: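 In this cell-based multiplex, HepG2 liver cells bearing cis-promoter reporter constructs are dosed for 24 hours. Total RNA is reverse-transcribed and amplified, labelled fragments are sized by capillary electrophoresis, and signal changes are fitted bidirectionally versus DMSO.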

[3] = ATG_TGFb_CIS: Attagene CIS-FACTORIAL HepG2 Assay for human Transforming Growth Factor (TGF) (AID 2282967; active means hit-call score of the fitted dose curve at least 0.9, where 1 is the maximum; inactive means score below 0.9); conditions: HepG2 Attagene CIS TGFb reporter, mRNA transcription; actives raise or lower the signal
How it was run: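 HepG2 cells transiently transfected with cis-promoter-driven multiplexed reporter units; 24 h compound exposure. Reporter mRNA measured by RT-PCR, 6-FAM labeling, HpaI digestion and capillary electrophoresis; bidirectional fit versus DMSO baseline.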

[4] = ATG_VDRE_CIS: Attagene CIS-FACTORIAL HepG2 Assay for human Vitamin D Receptor Element (VDRE) (AID 2282968; active means hit-call score of the fitted dose curve at least 0.9, where 1 is the maximum; inactive means score below 0.9); conditions: HepG2 VDRE cis-reporter transcription, actives raise or lower the signal
How it was run: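 Reporter mRNA induction, quantified by capillary electrophoresis of fluorescently labelled RT-PCR products, was read 24 h after dosing HepG2 cells carrying transiently transfected cis-regulated reporter units; gain or loss relative to DMSO.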

[5] = biological target: Estrogen receptor (Homo sapiens) (UniProt P03372); assay: ATG_ERa_TRANS: Attagene TRANS-FACTORIAL HepG2 Assay for human Estrogen Receptor alpha (ERa) (AID 2282970); conditions: HepG2 Attagene TRANS ERa GAL4 reporter, mRNA
Estrogen receptor (Homo sapiens), sequence (P03372 whole entry, looked up, the tested form may be a part): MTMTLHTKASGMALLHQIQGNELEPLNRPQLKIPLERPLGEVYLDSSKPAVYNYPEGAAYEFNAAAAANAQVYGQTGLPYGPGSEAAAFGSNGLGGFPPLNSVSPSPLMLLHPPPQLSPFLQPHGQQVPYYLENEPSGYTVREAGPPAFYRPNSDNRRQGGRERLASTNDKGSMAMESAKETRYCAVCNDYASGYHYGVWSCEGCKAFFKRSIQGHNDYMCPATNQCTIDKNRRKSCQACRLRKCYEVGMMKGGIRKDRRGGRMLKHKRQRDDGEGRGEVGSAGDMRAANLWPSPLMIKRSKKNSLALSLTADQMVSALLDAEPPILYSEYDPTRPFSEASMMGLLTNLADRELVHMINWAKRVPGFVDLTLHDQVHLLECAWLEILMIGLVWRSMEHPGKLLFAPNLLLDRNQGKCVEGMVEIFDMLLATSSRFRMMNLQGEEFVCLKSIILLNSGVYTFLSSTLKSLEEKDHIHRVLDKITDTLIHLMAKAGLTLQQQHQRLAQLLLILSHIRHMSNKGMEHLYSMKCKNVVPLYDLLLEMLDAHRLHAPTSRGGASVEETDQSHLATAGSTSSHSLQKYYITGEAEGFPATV
How it was run: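 After 24 h of compound treatment, RNA from HepG2 cells bearing transfected GAL4-UAS reporter constructs is converted to cDNA, amplified and fluorescently labelled. Capillary electrophoresis resolves the ERa-linked reporter; DMSO serves as negative control.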

[6] = biological target: X-box-binding protein 1 (Homo sapiens) (UniProt P17861); assay: ATG_Xbp1_CIS: Attagene CIS-FACTORIAL HepG2 Assay for human X-box Binding Protein 1 (XBP1) (AID 2282972; active means hit-call score of the fitted dose curve at least 0.9, where 1 is the maximum; inactive means score below 0.9); conditions: HepG2 XBP1 cis-element reporter, Attagene multiplex; actives raise or lower the signal
X-box-binding protein 1 (Homo sapiens), sequence (P17861 whole entry, looked up): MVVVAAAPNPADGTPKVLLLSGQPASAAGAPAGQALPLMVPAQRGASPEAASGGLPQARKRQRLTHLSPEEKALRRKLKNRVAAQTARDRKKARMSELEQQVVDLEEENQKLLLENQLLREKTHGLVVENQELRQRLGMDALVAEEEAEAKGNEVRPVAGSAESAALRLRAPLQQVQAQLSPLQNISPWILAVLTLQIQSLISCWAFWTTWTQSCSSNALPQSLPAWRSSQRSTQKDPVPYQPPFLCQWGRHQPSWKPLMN
How it was run: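 HepG2 cells transiently transfected with multiple cis-element reporter units report endogenous TF activity; 24 h exposure, then reporter mRNA measured by RT-PCR, 6-FAM labelling, HpaI digestion and capillary electrophoresis. Bidirectional fitting versus DMSO.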

[7] = ATG_M_19_TRANS: Attagene TRANS-FACTORIAL HepG2 Assay for M19 Transcription Factor (Internal Marker) (AID 2282974); conditions: HepG2 Attagene TRANS-FACTORIAL M19 internal marker reporter
How it was run: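 Transfected HepG2 (GAL4-UAS MRTUs), 24 h compound, TriZol RNA, DNase-treated RT, reporter PCR, FAM label, HpaI digest, CE fluorescence; gain vs DMSO.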

[8] = biological target: Estrogen-related receptor gamma (Homo sapiens) (UniProt P62508); assay: ATG_ERRg_TRANS: Attagene TRANS-FACTORIAL HepG2 Assay for human Estrogen-Related Receptor gamma (ERRg) (AID 2282977); conditions: HepG2 Attagene TRANS reporter, ERRg transactivation;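 further: hits increase reporter signal over DMSO so potencies reflect activators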
How it was run: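 Transfect HepG2 with multiple GAL4-UAS reporter transcription units; dose chemicals 24 h; isolate RNA, reverse-transcribe with oligo(dT), PCR-amplify, label with 6-FAM, digest with HpaI; size fragments by capillary electrophoresis. DMSO serves as negative control.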

[9] = biological target: Glucocorticoid receptor (Homo sapiens) (UniProt P04150); assay: ATG_GR_TRANS: Attagene TRANS-FACTORIAL HepG2 Assay for human Glucocorticoid Receptor (GR) (AID 2282978); conditions: HepG2 Attagene TRANS GR reporter, mRNA transcription;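 further: activators score as hits since higher reporter transcript over DMSO is fitted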
Glucocorticoid receptor (Homo sapiens), sequence (P04150 whole entry, looked up): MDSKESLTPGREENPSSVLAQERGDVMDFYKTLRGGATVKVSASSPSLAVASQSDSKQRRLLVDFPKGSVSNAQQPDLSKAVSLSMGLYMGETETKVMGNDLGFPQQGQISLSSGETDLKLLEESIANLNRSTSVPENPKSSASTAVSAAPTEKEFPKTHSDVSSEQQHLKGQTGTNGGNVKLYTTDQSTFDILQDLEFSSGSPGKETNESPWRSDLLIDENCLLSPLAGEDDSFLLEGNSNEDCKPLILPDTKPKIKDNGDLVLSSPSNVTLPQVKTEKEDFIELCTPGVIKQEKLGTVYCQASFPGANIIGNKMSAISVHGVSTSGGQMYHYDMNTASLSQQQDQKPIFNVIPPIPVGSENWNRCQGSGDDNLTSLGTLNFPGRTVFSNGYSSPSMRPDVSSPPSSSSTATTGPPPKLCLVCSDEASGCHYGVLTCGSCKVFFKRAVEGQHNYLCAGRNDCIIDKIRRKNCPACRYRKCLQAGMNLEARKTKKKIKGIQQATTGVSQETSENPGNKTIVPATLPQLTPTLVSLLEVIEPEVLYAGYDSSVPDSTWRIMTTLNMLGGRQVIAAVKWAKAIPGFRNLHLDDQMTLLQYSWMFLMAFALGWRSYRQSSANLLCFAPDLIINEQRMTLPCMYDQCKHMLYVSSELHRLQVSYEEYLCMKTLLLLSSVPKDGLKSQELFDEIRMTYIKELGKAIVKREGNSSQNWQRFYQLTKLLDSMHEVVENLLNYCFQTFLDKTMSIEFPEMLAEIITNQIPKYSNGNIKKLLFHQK
How it was run: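 After 24 h incubation with test chemical, transfected HepG2 cells were lysed for RNA; reporter cDNA was amplified, FAM-labelled, HpaI-digested and sized on a capillary analyser. Signal gain relative to DMSO was scored.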

[10] = biological target: Bile acid receptor (Homo sapiens) (UniProt Q96RI1); assay: ATG_FXR_TRANS: Attagene TRANS-FACTORIAL HepG2 Assay for Farnesoid X Receptor (FXR) (AID 2282979); conditions: HepG2 Attagene TRANS FXR-GAL4 reporter transcription;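 further: hits raise reporter mRNA above DMSO so AC50 marks FXR activation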
Bile acid receptor (Homo sapiens), sequence (Q96RI1 whole entry, looked up, the tested form may be a part): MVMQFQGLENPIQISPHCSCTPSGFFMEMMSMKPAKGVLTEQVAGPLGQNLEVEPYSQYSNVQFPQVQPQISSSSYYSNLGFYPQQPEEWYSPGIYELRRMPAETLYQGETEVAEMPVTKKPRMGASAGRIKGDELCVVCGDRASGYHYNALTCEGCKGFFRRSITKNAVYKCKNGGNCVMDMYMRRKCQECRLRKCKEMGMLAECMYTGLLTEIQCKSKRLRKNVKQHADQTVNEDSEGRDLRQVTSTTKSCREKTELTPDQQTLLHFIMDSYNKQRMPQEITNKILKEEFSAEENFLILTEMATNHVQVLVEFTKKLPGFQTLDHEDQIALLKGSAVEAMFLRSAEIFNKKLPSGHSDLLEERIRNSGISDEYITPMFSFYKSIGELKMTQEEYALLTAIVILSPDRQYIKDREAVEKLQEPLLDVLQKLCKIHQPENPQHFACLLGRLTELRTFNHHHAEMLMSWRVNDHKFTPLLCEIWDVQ
How it was run: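 Read-out: fluorescent reporter transcripts quantified by capillary electrophoresis after RT-PCR of total RNA. Source cells were HepG2 transiently carrying chimeric NR-GAL4 plus GAL4-UAS reporter units, dosed 24 h. Activity fitted upward relative to DMSO baseline.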

[11] = biological target: Oxysterols receptor LXR-beta (Homo sapiens) (UniProt P55055); assay: ATG_LXRb_TRANS: Attagene TRANS-FACTORIAL HepG2 Assay for human Liver X Receptor beta (LXRb) (AID 2282981); conditions: HepG2 Attagene TRANS GAL4-LXRb reporter, mRNA
Oxysterols receptor LXR-beta (Homo sapiens), sequence (P55055 whole entry, looked up, the tested form may be a part): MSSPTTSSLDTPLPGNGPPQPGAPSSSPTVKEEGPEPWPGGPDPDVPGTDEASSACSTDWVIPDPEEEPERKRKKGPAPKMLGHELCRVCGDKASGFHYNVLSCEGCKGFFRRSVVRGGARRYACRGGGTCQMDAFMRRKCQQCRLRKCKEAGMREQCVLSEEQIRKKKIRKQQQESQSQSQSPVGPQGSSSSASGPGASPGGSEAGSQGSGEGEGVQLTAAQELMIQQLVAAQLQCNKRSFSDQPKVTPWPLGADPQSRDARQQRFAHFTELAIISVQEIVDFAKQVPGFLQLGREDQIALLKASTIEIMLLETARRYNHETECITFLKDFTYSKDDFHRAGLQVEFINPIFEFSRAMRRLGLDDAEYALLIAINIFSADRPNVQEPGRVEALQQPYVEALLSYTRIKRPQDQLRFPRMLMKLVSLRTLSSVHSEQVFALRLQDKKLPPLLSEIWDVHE
How it was run: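 Transient transfection HepG2 (multiplexed RTUs, GAL4-UAS); NR-Gal4 chimera; 24 h exposure; RNA → RT-PCR → 6-FAM primer extension → HpaI → CE; increase vs DMSO.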

[12] = biological target: Hepatocyte nuclear factor 4-alpha (Homo sapiens) (UniProt P41235); assay: ATG_HNF4a_TRANS: Attagene TRANS-FACTORIAL HepG2 Assay for human Hepatocyte Nuclear Factor 4 alpha (HNF4a) (AID 2282982); conditions: HepG2 HNF4a transactivation reporter, mRNA readout
Hepatocyte nuclear factor 4-alpha (Homo sapiens), sequence (P41235 whole entry, looked up, the tested form may be a part): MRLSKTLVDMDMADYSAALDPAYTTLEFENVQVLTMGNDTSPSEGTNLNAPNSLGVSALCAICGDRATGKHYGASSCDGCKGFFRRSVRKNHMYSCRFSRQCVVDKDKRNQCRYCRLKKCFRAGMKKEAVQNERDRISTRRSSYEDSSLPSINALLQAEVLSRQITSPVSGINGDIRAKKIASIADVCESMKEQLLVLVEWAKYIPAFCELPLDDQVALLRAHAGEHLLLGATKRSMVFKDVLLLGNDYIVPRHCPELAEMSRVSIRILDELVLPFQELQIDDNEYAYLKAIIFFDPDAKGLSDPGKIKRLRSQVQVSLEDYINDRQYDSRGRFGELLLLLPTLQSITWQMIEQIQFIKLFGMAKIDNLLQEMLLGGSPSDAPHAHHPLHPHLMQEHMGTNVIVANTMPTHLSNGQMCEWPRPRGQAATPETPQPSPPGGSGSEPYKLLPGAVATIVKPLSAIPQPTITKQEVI
How it was run: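 Readout is fluorescent reporter-transcript fragments resolved by capillary electrophoresis after RT-PCR from HepG2 cells dosed for 24 h. Cells carried transfected GAL4-UAS reporter constructs measuring exogenous NR-GAL4 chimera activity; DMSO served as baseline.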

[13] = ATG_M_32_TRANS: Attagene TRANS-FACTORIAL HepG2 Assay for M32 Transcription Factor (Internal Marker) (AID 2282984); conditions: HepG2 Attagene TRANS M32 internal marker reporter;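 further: transcript level of a background control reporter unit measured by RT-PCR and capillary electrophoresis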
How it was run: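 Measures reporter mRNA induction in human HepG2 liver cells after 24 h chemical treatment. Transcripts from transiently transfected GAL4-UAS reporter units are amplified, fluorescently labelled and sized by capillary electrophoresis; gain of signal relative to DMSO.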

[14] = biological target: Nuclear receptor subfamily 4 group A member 2 (Homo sapiens) (UniProt P43354); assay: ATG_NURR1_TRANS: Attagene TRANS-FACTORIAL HepG2 Assay for human Nuclear Receptor Related Protein 1 (NURR1) (AID 2282985); conditions: HepG2 Attagene TRANS reporter, mRNA readout
Nuclear receptor subfamily 4 group A member 2 (Homo sapiens), sequence (P43354 whole entry, looked up, the tested form may be a part): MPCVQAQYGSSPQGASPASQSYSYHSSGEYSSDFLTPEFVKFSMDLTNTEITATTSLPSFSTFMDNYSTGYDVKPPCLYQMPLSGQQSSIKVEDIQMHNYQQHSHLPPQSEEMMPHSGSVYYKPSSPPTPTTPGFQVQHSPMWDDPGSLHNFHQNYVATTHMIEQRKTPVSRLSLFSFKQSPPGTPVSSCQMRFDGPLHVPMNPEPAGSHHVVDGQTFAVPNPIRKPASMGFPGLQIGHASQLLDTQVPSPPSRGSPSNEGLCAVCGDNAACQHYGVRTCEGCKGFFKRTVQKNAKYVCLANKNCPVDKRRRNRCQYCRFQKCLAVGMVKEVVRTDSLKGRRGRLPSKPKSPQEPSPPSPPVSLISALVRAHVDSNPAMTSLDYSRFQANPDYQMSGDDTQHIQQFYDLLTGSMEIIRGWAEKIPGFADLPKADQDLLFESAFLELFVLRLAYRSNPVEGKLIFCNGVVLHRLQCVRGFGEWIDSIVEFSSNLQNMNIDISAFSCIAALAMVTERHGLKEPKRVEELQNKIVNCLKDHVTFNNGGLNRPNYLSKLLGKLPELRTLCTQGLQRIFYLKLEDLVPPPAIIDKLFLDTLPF
How it was run: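 Transient transfection of HepG2, human liver cells, with multiple GAL4-UAS reporter transcription units. Cells dosed 24 h, RNA isolated, reverse-transcribed, PCR-amplified, FAM-labelled, HpaI-digested, sized by capillary electrophoresis. DMSO served as negative control.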

[15] = biological target: Transcriptional activator Myb (Homo sapiens) (UniProt P10242); assay: ATG_Myb_CIS: Attagene CIS-FACTORIAL HepG2 Assay for human Myeloblastosis (Myb) Proto-Oncogene Transcription Factor (AID 2282986; active means hit-call score of the fitted dose curve at least 0.9, where 1 is the maximum; inactive means score below 0.9); conditions: HepG2 Attagene CIS-FACTORIAL Myb reporter transcription; actives raise or lower the signal
Transcriptional activator Myb (Homo sapiens), sequence (P10242 whole entry, looked up): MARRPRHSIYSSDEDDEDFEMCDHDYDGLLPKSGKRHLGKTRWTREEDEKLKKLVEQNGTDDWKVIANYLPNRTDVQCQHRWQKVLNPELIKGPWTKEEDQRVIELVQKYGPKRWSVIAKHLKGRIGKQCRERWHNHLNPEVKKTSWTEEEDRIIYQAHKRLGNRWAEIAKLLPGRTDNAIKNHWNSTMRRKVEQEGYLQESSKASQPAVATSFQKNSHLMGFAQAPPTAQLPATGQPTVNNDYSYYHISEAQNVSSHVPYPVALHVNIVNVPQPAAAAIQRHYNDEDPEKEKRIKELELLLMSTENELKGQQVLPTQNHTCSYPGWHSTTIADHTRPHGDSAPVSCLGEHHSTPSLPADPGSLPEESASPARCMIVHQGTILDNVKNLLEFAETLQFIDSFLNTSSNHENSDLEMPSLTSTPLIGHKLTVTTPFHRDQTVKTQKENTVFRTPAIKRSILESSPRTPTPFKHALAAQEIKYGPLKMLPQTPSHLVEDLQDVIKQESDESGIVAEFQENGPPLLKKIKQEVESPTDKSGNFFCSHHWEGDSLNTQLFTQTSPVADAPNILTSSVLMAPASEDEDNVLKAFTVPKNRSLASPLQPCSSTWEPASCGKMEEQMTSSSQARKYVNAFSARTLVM
How it was run: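 After 24 h of compound dosing, total RNA from transfected HepG2 cells is reverse-transcribed and the reporter sequences amplified, labeled and separated by capillary electrophoresis. Values come from bidirectional fitting against DMSO.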

[16] = ATG_GAL4_TRANS: Attagene TRANS-FACTORIAL HepG2 Assay for GAL4 (Internal Marker) (AID 2282976); conditions: HepG2 Attagene TRANS GAL4 internal marker reporter
How it was run: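 RT-PCR/capillary electrophoresis readout of reporter mRNA. HepG2, transient MRTU transfection (GAL4-UAS reporters), 24 h compound exposure. Background-control endpoint, positive direction vs DMSO baseline.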

[17] = ATG_M_06_TRANS: Attagene TRANS-FACTORIAL HepG2 Assay for M06 Transcription Factor (Internal Marker) (AID 2282983); conditions: HepG2 Attagene TRANS M06 internal marker reporter
How it was run: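 After a 24 h chemical treatment of transfected HepG2, RNA underwent DNase I treatment, reverse transcription and reporter-specific PCR; labelled, HpaI-digested products were sized by capillary electrophoresis. Signal increase relative to DMSO defined activity.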

[18] = biological target: Nuclear receptor subfamily 1 group I member 3 (Homo sapiens) (UniProt Q14994); assay: ATG_CAR_TRANS: Attagene TRANS-FACTORIAL HepG2 Assay for human Constitutive Androstane Receptor (CAR) (AID 2282969); conditions: HepG2 Attagene TRANS-FACTORIAL CAR reporter;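 further: activators raise reporter mRNA above DMSO so AC50 marks induction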
How it was run: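 Readout is reporter mRNA induction, quantified by fluorescent primer extension and capillary electrophoresis after RT-PCR. Cells were HepG2 transiently carrying chimeric NR-Gal4 constructs with GAL4-UAS reporters, treated for 24 h; activity scored upward from DMSO.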

[19] = biological target: Oxysterols receptor LXR-alpha (Homo sapiens) (UniProt Q13133); assay: ATG_LXRa_TRANS: Attagene TRANS-FACTORIAL HepG2 Assay for human Liver X Receptor alpha (LXRa) (AID 2282980); conditions: HepG2 Attagene TRANS reporter, LXRa transactivation
Oxysterols receptor LXR-alpha (Homo sapiens), sequence (Q13133 whole entry, looked up, the tested form may be a part): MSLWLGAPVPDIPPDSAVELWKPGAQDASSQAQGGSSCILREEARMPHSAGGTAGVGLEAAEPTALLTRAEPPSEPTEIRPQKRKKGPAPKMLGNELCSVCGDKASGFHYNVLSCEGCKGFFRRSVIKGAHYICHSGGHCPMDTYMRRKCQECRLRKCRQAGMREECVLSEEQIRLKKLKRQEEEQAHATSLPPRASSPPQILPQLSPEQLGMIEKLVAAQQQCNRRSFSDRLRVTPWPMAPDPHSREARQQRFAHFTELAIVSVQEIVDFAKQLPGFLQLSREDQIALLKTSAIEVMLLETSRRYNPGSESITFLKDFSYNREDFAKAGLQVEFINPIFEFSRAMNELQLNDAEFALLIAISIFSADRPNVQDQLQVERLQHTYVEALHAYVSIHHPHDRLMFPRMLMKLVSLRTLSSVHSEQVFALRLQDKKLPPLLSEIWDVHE
How it was run: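 Read-out: reporter transcript levels by RT-PCR plus capillary electrophoresis, fluorescence intensity. Transiently transfected HepG2, exogenous NR-GAL4 chimera, GAL4-UAS reporters; 24 h compound exposure. Activity = increase over DMSO negative control.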

NC(=O)N(O)[C@@H]1C=C[C@H](Oc2cccc(Oc3ccc(F)cc3)c2)C1
AC50 [1]: 33 µM (active)
outcome [2]: inactive
outcome [3]: inactive
AC50 [4]: 26 µM (active)
AC50 [5]: 11.2 µM (active)
outcome [6]: inactive
outcome [7]: inactive
outcome [8]: inactive
outcome [9]: inactive
outcome [10]: inactive
outcome [11]: inactive
outcome [12]: inactive
outcome [13]: inactive
outcome [14]: inactive
outcome [15]: inactive

Cc1oc(-c2ccccc2)nc1CCOc1ccc(C[C@H](Nc2ccccc2C(=O)c2ccccc2)C(=O)O)cc1
outcome [1]: inactive
outcome [2]: inactive
outcome [3]: inactive
AC50 [4]: 16.6 µM (active)
outcome [5]: inactive
outcome [6]: inactive
outcome [16]: inactive
outcome [9]: inactive
outcome [17]: inactive
outcome [13]: inactive
AC50 [14]: 19.9 µM (active)
outcome [15]: inactive

CCc1ccc(CCOc2ccc(CC3SC(=O)NC3=O)cc2)nc1 (stereo not drawn)
outcome [1]: inactive
outcome [2]: inactive
outcome [3]: inactive
outcome [4]: inactive
outcome [18]: inactive
outcome [5]: inactive
outcome [6]: inactive
outcome [7]: inactive
outcome [16]: inactive
outcome [9]: inactive
outcome [19]: inactive
outcome [11]: inactive
outcome [12]: inactive
outcome [15]: inactive

O=C(OCCOCCOC(=O)c1ccccc1)c1ccccc1
outcome [1]: inactive
outcome [2]: inactive
outcome [3]: inactive
outcome [4]: inactive
outcome [6]: inactive
outcome [7]: inactive
outcome [10]: inactive
outcome [19]: inactive
outcome [11]: inactive
outcome [12]: inactive
outcome [17]: inactive
outcome [15]: inactive

Source: PubChem BioAssay (EPA / NIEHS)
